Values joined by “and” are separate entries in the source; they are usually repeats but may differ in a detail not shown here. Identical values can stand only once. Inconclusive results are not listed. Unmarked numbers belong to inactive results. Active and inactive are the calls of the source. Calls follow the shape of the dose curve; as a rule, active = well fitted cell-killing curve with a large enough effect in the repeat runs; inconclusive = weak or mixed curves, or effect the other way; inactive = flat fitted curve, though single readings scatter.
Test: qHTS RealTime-Glo MT Cell Viability Assay in HEK293 cells - 40 hour (AID 1224874); also: nearly all actives have a fitted effect of over 50% in size
Conditions: RealTime-Glo luminescence; max response: active compounds read low
Source text: U.S. Tox21 Program National Center for Advancing Translational Sciences [NCATS] NIH Chemical Genomics Center [NCGC] U.S. Environmental Protection Agency [EPA] National Institutes of Environmental Health Sciences [NIEHS] National Toxicology Program [NTP] U.S. Food and Drug Administration [FDA] Tox21 Assay Overview: Measure of cell viability is critical in the cell-base assay. Analysis of cell viability is necessary for the characterization of cell responses to cytotoxic drugs and environmental stress. A RealTime-Glo MT Cell Viability Assay to monitor cell viability in real time of continues cell culture during 40 hours of compound treatment was used to screen Tox21 10K library compounds in Hek293 cells. The RealTime-Glo MT Cell Viability Assay is a nonlytic, homogeneous, bioluminescent method to measure cell viability in real time using a simple, plate-based method. The assay involves adding NanoLuc luciferase and a cell-permeant prosubstrate to cells in culture. Viable cells reduce the proprietary prosubstrate to generate a substrate for NanoLuc luciferase. This substrate diffuses from cells into the surrounding culture medium, where it is rapidly used by the NanoLuc Enzyme to produce a luminescent signal. The signal correlates with the number of viable cells, making the assay well suited for cytotoxicity studies.
Tox21 Assay Protocol Summary: The mixture of Hek293 cell suspension and reagents were dispensed at 600cells/6 ul/well in 1536-well tissue culture treated black solid bottom plates using a Multidrop dispenser. After the assay plates were incubated at a 37 C/5% CO2 incubator for 5 hours, 23 nL of compounds dissolved in DMSO, positive and negative controls was transferred to the assay plate by a pintool work station. The plates were incubated at 37 C for 40 hours. The luminescence intensity were measured at 0h, 8h, 16h, 24h, 32h and 40h time points using ViewLux plate reader during compound treatment.
% is scaled to controls: 0 for no effect and ±100 for the full control effect; potency is read from the fitted curve at half-maximal effect.

Row | SMILES | Potency | max response
1 | CCc1cc(Cc2cc(CC)c(N)c(CC)c2)cc(CC)c1N | 27.5 µM (active) | –
2 | C/C=C1/C(=O)C[C@H]2[C@@H]3CCC4=CC(=O)CC[C@]4(C)[C@H]3CC[C@]12C | 48.8 µM (active) | –
3 | CC(NN)c1ccccc1 (stereo not given) | – | 2.41%
4 | CCC1=C[C@@H]2CN(C1)Cc1c([nH]c3ccccc13)[C@@](C(=O)OC)(c1cc3c(cc1OC)N(C)[C@H]1[C@@](O)(C(=O)OC)[C@H](OC(C)=O)[C@]4(CC)C=CCN5CC[C@]31[C@@H]54)C2 | 0.0067 µM (active) | –
5 | NC(=O)C1(N2CCCCC2)CCN(CCCN2c3ccccc3CCc3ccc(Cl)cc32)CC1 | 21.3 µM (active) | –
6 | O=C(c1ccc(O)cc1O)c1ccc(O)cc1O | – | -12.9% and -13.9%
7 | C=C(C)C(=O)OCC[N+](C)(C)C | – | -0.113%
8 | CCCCCCCCCCCCCCCCCC[N+](C)(C)Cc1ccccc1 | 1.75 µM (active) | –
9 | C[C@]12CCC(=O)C=C1CC[C@@H]1[C@@H]2[C@@H](O)C[C@@]2(C)[C@H]1CC[C@]2(O)C(=O)COC(=O)CCC(=O)O | – | -8.8%
10 | CC(=O)OCC(C)OC(C)=O (stereo not given) | – | -0.171%
11 | CCCCCCCCOC(=O)c1ccc(O)cc1 | 27.4 µM (active) | –
12 | Clc1ccc(C(Cn2ccnc2)OCc2ccc(Sc3ccccc3)cc2)c(Cl)c1 (stereo not given) | – | -2.43%
13 | Nc1ccc2cc(S(=O)(=O)O)cc(O)c2c1N=Nc1ccccc1C(F)(F)F | – | 0.853%
14 | CCN(CC)CCNC(=O)c1c(C)[nH]c(/C=C2\C(=O)Nc3ccc(F)cc32)c1C | 8.49 µM (active) | –
15 | Cc1onc(-c2ccccc2Cl)c1C(=O)N[C@@H]1C(=O)N2[C@@H]1SC(C)(C)[C@@H]2C(=O)O | – | -0.669%
16 | CC(C)(C)NC(=O)[C@@H]1C[C@@H]2CCCC[C@@H]2CN1C[C@@H](O)[C@H](Cc1ccccc1)NC(=O)[C@H](CC(N)=O)NC(=O)c1ccc2ccccc2n1 | 17.6 µM (active) | –
17 | CN(C)[C@@H]1C(=O)C(C(N)=O)=C(O)[C@@]2(O)C(=O)C3=C(O)c4c(O)cccc4C[C@H]3C[C@@H]12 | – | 1.21%
18 | COc1cc(-c2ccc(N=C=O)c(OC)c2)ccc1N=C=O | – | -10%
19 | O=C(Oc1cccc2cccnc12)c1ccccc1 | – | -33.8%
20 | CCCCCCCCCCCCCC[P+](CCCC)(CCCC)CCCC (tested in a mixture with another compound) | 0.349 µM (active) | –

Row | SMILES | Potency | max response
21 | CNC(=O)c1ccccc1 | – | -8.54%
22 | Cc1cc(N)c(S(=O)(=O)O)cc1Cl | – | 1.42%
23 | NNc1nc(-c2ccc([N+](=O)[O-])cc2)cs1 | 24.5 µM (active) | –
24 | CC1(C)CCC(C)(C)c2cc(C(=O)Nc3ccc(C(=O)O)cc3)ccc21 | – | -14.6%
25 | Cc1cc(O)c2ccccc2c1O | 8.49 µM (active) | –
26 | CCCCCCCCNC(C)C(O)c1ccc(SC(C)C)cc1 (stereo not given) | 8.49 µM (active) | –
27 | CC1=C(/C=C/C(C)=C/C=C/C(C)=C/C=O)C(C)(C)CCC1 | 19.4 µM (active) | –
28 | CCC(CN)=C(c1ccccc1)c1ccccc1 | – | -19.1%
29 | O=c1[nH]cnc2nc[nH]c12 | – | 3.71%
30 | OCCCCCCCCCCCCBr | 11.1 µM (active) | –
31 | Cc1ccc2oc(CN(Cc3ccccc3)C(=O)Nc3c(F)cc(F)cc3F)c(-c3ccc(Cl)cc3)c2c1 | – | -18.1%
32 | COc1cccc2c1C(=O)c1c(O)c3c(c(O)c1C2=O)C[C@@](O)(C(=O)CO)C[C@@H]3O[C@H]1C[C@H](N)[C@H](O[C@@H]2CCCCO2)[C@H](C)O1 | 0.19 µM (active) | –
33 | COc1ccc(-c2ccc3cc(C(=O)O)ccc3c2)cc1C12CC3CC(CC(C3)C1)C2 | 4.77 µM (active) | –
34 | Cc1ccc(O)c2ncccc12 | – | -18.6%
35 | O=C(Nc1ccc(Oc2ccc(Cl)cc2)c(Cl)c1)c1cc(I)cc(I)c1O | – | 2.12%
36 | O=c1[nH]sc2ccccc12 | 30.9 µM (active) | –
37 | CCCC/C=C/CCCCO | – | 5.87%
38 | O=C(O)c1cc(O)c2c(c1)C(=O)c1cccc(O)c1C2=O | – | -10.8%
39 | CC[C@@]1(O)C(=O)OCc2c1cc1n(c2=O)Cc2cc3c(CN(C)C)c(O)ccc3nc2-1 | 0.0756 µM (active) | –
40 | CNc1ccc(O)cc1 | 12.3 µM (active) | –
